Measurements reported in the OligoGym collection.
Also: reference of the scale not given here.

What follows are sequences tested against GLIS2 (assay: pooled miR-30 sensor sort-seq; sequence = guide strand). Settings: shRNA.
Sequence ATAGTCATTAGCTTATCTCTTT has a sensor-assay potency score (higher = more potent) of -0.353.
Work on TAGTCATTAGCTTATCTCTTTT yielded a sensor-assay potency score (higher = more potent) of -1.29.
TGGATGAGCATCTTGTACCTGG showed a sensor-assay potency score (higher = more potent) of -0.352.
With TAGAAAGGCACTTAGAACCTGT the sensor-assay potency score (higher = more potent) was 0.24.
ATCGTTGACATGGTCCACCAGG gave a sensor-assay potency score (higher = more potent) of -0.948.
For TATTGTTATAGTCATTAGCTTA, the sensor-assay potency score (higher = more potent) was -0.656.
Sequence TAAAACTCTATGCTAACAGCAA has a sensor-assay potency score (higher = more potent) of -0.574.
TTGGAATAGCGCTTGTTGCAGC was tested, and the sensor-assay potency score (higher = more potent) was -0.438.
Sequence TTCTCGTTGGTGTGTGTGCGGA has a sensor-assay potency score (higher = more potent) of -0.632.
TTTCACAGAAGAGTTTCCGTTC was tested, and the sensor-assay potency score (higher = more potent) was 0.4.
Work on TTTATAAACTTCCTCTCCCATG yielded a sensor-assay potency score (higher = more potent) of -1.13.
TTTTTTTAAAACTCTATGCTAA was tested, and the sensor-assay potency score (higher = more potent) was -0.424.

What follows are sequences tested against GLP1R in the same assay as above. Settings: shRNA.
With TATCCTATTATTTTCCTTGCAC the sensor-assay potency score (higher = more potent) was 0.182.
TTCAGGTGGATGTAGTTCCTGG showed a sensor-assay potency score (higher = more potent) of -0.141.
TTCCTTGCACATCACATGCCTC gave a sensor-assay potency score (higher = more potent) of -0.533.
With TTGATGAAGACGGACAATGCTC the sensor-assay potency score (higher = more potent) was -0.64.
In the case of TTATATCCTATTATTTTCCTTG, the sensor-assay potency score (higher = more potent) is reported as -0.237.
TTGATGTCTGTCTTGCACATGA was tested, and the sensor-assay potency score (higher = more potent) was -0.0737.
For TAGTTCATGTTGGAGTTCCTGG, the sensor-assay potency score (higher = more potent) was -0.642.
With TTTTGCAGCCACGAACTCCTTG the sensor-assay potency score (higher = more potent) was 0.187.
TTGGAGTTCCTGGTCCAGCAGC gave a sensor-assay potency score (higher = more potent) of -1.12.
Work on TTTGATGTCTGTCTTGCACATG yielded a sensor-assay potency score (higher = more potent) of -0.835.
With TTGCAGAACAAGTCTGTGGCAG the sensor-assay potency score (higher = more potent) was 0.187.
For ATGAGCAGAAACACCAGGCGGC, the sensor-assay potency score (higher = more potent) was -0.579.

Each sequence was assayed against GLRA3 in the same assay as above. Settings: shRNA.
In the case of TAGGCTGTGAAGCTGAATCGGC, the sensor-assay potency score (higher = more potent) is reported as -0.0399.
Sequence TTATTCTTTCTCTTTCGTCGAA has a sensor-assay potency score (higher = more potent) of 0.181.
TTCTTCTTTCAACAGAAACTGG showed a sensor-assay potency score (higher = more potent) of -0.833.
For TGACTTTGCATAGCTAACCAAA, the sensor-assay potency score (higher = more potent) was -1.29.
Work on TATACATGTTTGTACATCCATG yielded a sensor-assay potency score (higher = more potent) of -1.26.
In the case of TAGCATTGAATTACAAATCAAG, the sensor-assay potency score (higher = more potent) is reported as -1.08.
For TATTCTTTCTCTTTCGTCGAAA, the sensor-assay potency score (higher = more potent) was -0.712.
In the case of TTGCTTGTAGACATGGTCCCAT, the sensor-assay potency score (higher = more potent) is reported as 0.533.
TTGCATGTGACATTAACTGGAG gave a sensor-assay potency score (higher = more potent) of -0.491.
TAACATATAAACACATTGGCAG gave a sensor-assay potency score (higher = more potent) of -0.00869.
TTCGAGATCTTGCACTGTCTGT gave a sensor-assay potency score (higher = more potent) of -0.307.
For TAGCTTTGACATATGAAACTTT, the sensor-assay potency score (higher = more potent) was -0.212.

The sequences below were run against GNAQ in the same assay as above. Settings: shRNA.
In the case of TCGAACTCTAAGCACATCTTGT, the sensor-assay potency score (higher = more potent) is reported as -0.759.
For TATCTTCATCAGAGTATCCTGA, the sensor-assay potency score (higher = more potent) was -0.164.
In the case of TCTAAGCACATCTTGTTGCGTA, the sensor-assay potency score (higher = more potent) is reported as 0.35.
Sequence ATAATTGATATTCTCGTCGTCT has a sensor-assay potency score (higher = more potent) of 0.0326.
